What all share (assay): NCI-60 one-dose screen, 48 h (100 = growth as untreated, 0 = no growth, -100 = all killed)
Settings in all cases: 10 µM unless noted

For experiment [1], the system named is NCI-H23 lung.
The test system of experiment [2] is NCI-H322M lung.
The subject of experiment [3] is HOP-62 NSCLC.
Experiment [4] deals with NCI-H460 lung.
Experiment [5] has as its system HOP-92 NSCLC.
The subject of experiment [6] is NCI-H522 lung.
In experiment [7] the test system is A549/ATCC NSCLC.
Experiment [8] has as its system 786-0 renal.
For experiment [9], the system named is COLO 205 colon.
Experiment [10] deals with DU-145 prostate.
The subject of experiment [11] is K-562 leukemia.
Experiment [12] relates to MALME-3M melanoma.
Experiment [13] concerns MDA-MB-231 breast.
Experiment [14] relates to RXF 393 renal.
For experiment [15], the system named is SF-268 CNS.
Experiment [16] has as its system SF-295 CNS.
Experiment [17] concerns SF-539 CNS.
The test system of experiment [18] is UACC-257 melanoma.
In experiment [19] the test system is M14 melanoma.
Experiment [20] relates to HCT-15 colon.

About 83,000 compounds went through this panel and 20% of them were active in at least one assay; those are over-represented in the sample as a whole.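 Values shown are percent growth following 48 h exposure of cells in 96-well plates to a single concentration of compound; below 10 was considered active.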 Unmarked numbers belong to inactive results. Activity calls are given as the source filed them.

As to `O=C(NCCCN1CCC(N2CCCCC2)CC1)C1=Cc2cc(Br)ccc2OC1`, the growth in experiment [1] is 56.2%; in [2], 69.2%; in experiment [3], 87.9%; in [4], 13.8%; in experiment [5], 80.7%; in [6] it was 31%. Further, the growth was 49.1% in experiment [7]; 53.5% in experiment [8]; 46.1% in experiment [9]; 68.7% in [10]; 14.8% in [11]; 97.9% in [12]. Also, the growth in experiment [13] is 17.6%; in experiment [14] it was 52.3%; in experiment [15], 50.2%; in [16] it was 3.29% (active); in experiment [17] it was 87.4%; in [18] it was 59.8%. Further, the growth is 38.7% in [19] and 41.1% in [20].
For the compound `O=C(Nc1ccc(F)cc1F)c1cc(Cl)ccc1O`, the growth in experiment [1] was 5.18% (active); in [2], 5.61% (active); in [3], 3.07% (active); in [4], 7.22% (active); in [5], -20.5% (active); in experiment [6] it was -28.2% (active). In addition, the growth in experiment [7] is 6.37% (active); in [8], 2.83% (active); in [9], 9.45% (active); in experiment [10], 18%; in [11], 11%; in [12], -21.9% (active). Besides, the growth was 10.3% in [13]; 4.05% (active) in experiment [14]; 15% in experiment [15]; -8.97% (active) in experiment [16]; 12.3% in [17]; -11% (active) in [18]. The growth in experiment [19] was 18.8%; in experiment [20] it was 13.9%.
For `CC1=C(C(=O)OCC2CCN(C(=O)OC(C)(C)C)CC2)[C@H](c2cccc(Br)c2)C2=C(CC(C)(C)CC2=O)N1`, the growth was 48.4% in experiment [1]; 57.2% in experiment [2]; 55.7% in experiment [3]; 8.59% (active) in [4]; 61.7% in [5]; 19.8% in experiment [6]. Also, the growth is 17.3% in experiment [7]; 44.1% in [8]; 27.4% in experiment [9]; 38.3% in experiment [10]; 15.8% in [11]; 26.1% in experiment [12]. Also, the growth in [13] was 46%; in experiment [14], 66.3%; in [15], 33.1%; in experiment [16], 39.9%; in [17] it was 41.2%; in experiment [18] it was 29.1%. Besides, the growth in experiment [19] was 29.8%; in [20], 21%.
Regarding `O=C(CSc1ccc2nnc(-c3cccc(F)c3)n2n1)Nc1ccc2c(c1)OCO2`, the growth in [1] is 76.5%; in experiment [2], 85%; in experiment [3] it was 81.4%; in experiment [4], 81.1%; in experiment [5] it was -6.23% (active); in [6], 85.4%. The growth in experiment [7] was 52.8%; in experiment [8], 93.6%; in [9], 112%; in [10], 77.1%; in [11], 74.2%; in experiment [12], 81%. The growth was 48.9% in [13]; 98.5% in experiment [14]; 51.3% in experiment [15]; 91.6% in experiment [16]; 84.3% in experiment [17]; 94.8% in experiment [18]. Also, the growth is 83.9% in experiment [19] and 66.1% in [20].
For `Nc1ncnc(N)c1NC(=O)c1ccc(OCc2ccccc2)cc1`, the growth in experiment [1] was 105%; in experiment [2], 100%; in experiment [3], 104%; in experiment [4] it was 107%; in experiment [5], 106%; in experiment [6], 91.3%. Besides, the growth was 103% in [7]; 104% in experiment [8]; 103% in [9]; 111% in experiment [10]; 105% in [11]; 102% in [12]. Besides, the growth is 104% in experiment [13]; 107% in [14]; 104% in experiment [15]; 103% in experiment [16]; 95.5% in experiment [17]; 104% in [18]. Moreover, the results for the growth in [19] and in experiment [20] were 108% and 99.5%, respectively.
Regarding `Cc1sc2ncnc(Sc3nc4ccccc4[nH]3)c2c1C`, the growth in experiment [1] was 57%; in experiment [2], -18.4% (active); in experiment [3], -62.6% (active); in experiment [4], -78.9% (active); in [5] it was -12.1% (active); in experiment [6], -78.6% (active). The growth in experiment [7] is -55.1% (active); in experiment [8], -94.7% (active); in experiment [9], -74.6% (active); in experiment [10] it was -83.2% (active); in experiment [11], -47.4% (active); in [12], -82.7% (active). Also, the growth is -79.5% (active) in experiment [13]; -59.7% (active) in [14]; -78.3% (active) in [15]; -81.7% (active) in [16]; -95.5% (active) in experiment [17]; -88.6% (active) in experiment [18]. The figures for the growth in experiment [19] and in experiment [20] were -78.9% (active) and -38% (active), respectively.
For `O=C(CN1C=NC2C(N3CCOCC3)=NC=NC21)c1cccc2ccccc12` (stereo not given), the growth in experiment [1] is 103%; in experiment [2], 98.8%; in experiment [3], 99.2%; in experiment [4], 103%; in experiment [5] it was 90.2%; in [6], 90.2%. The growth was 90.1% in experiment [7]; 101% in experiment [8]; 119% in experiment [9]; 105% in experiment [10]; 107% in [11]; 114% in [12]. Further, the growth in experiment [13] was 88.1%; in experiment [14] it was 100%; in experiment [15] it was 84.7%; in experiment [16], 102%; in experiment [17] it was 98.9%; in [18], 101%. The growth in experiment [19] is 105%; in [20], 95.8%.
Regarding `O=C1NC(=O)C(=Cc2cn(Cc3cn(Cc4ccc(Cl)cc4Cl)nn3)c3ccccc23)C(=O)N1`, the growth was 81.4% in experiment [1]; 92.4% in [2]; 94.3% in experiment [3]; 51.7% in experiment [4]; 92.6% in experiment [5]; 77.7% in experiment [6]. The growth in experiment [7] is 101%; in experiment [8] it was 106%; in experiment [9], 122%; in experiment [10] it was 98.9%; in experiment [11], 75.5%; in [12] it was 91.5%. The growth is 81.9% in experiment [13]; 85.2% in [14]; 84.8% in experiment [15]; 89.6% in [16]; 93% in experiment [17]; 95.8% in experiment [18]. Also, the growth in experiment [19] is 96.8%; in experiment [20] it was 90.4%.

Source of the values: PubChem BioAssay (NCI).
